The source of these data is PubChem BioAssay (NCI).

Test systems include DU-145 prostate; K-562 leukemia; MALME-3M melanoma; MDA-MB-231 breast; RXF 393 renal; SF-268 CNS; SF-295 CNS; SF-539 CNS; UACC-257 melanoma; M14 melanoma; HCT-15 colon; HT29 colon; SNB-75 CNS; SNB-19 CNS; U251 CNS; SK-MEL-5 melanoma; UACC-62 melanoma; LOX IMVI melanoma; SK-MEL-28 melanoma.
Common to all, as to test: NCI-60 one-dose screen, 48 h (100 = growth as untreated, 0 = no growth, -100 = all killed)
Holding throughout (settings): 10 µM unless noted

This is part of a sample that, as a whole, favours compounds with a hit. Of some 83,000 tested, about 20% had one in any assay.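 Method: cells in 96-well plates; compound added at one concentration; 48 h incubation; percent growth measured; values under 10 scored active.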 Unmarked numbers belong to inactive results. The source made the active and inactive calls.

Regarding `O=C(CCN1C(=O)/C(=C/c2ccc(Cl)cc2)SC1=S)NCCCN1CCOCC1`, the growth with DU-145 prostate was 106%; with K-562 leukemia, 97.8%; in the assay with MALME-3M melanoma, 100%; with MDA-MB-231 breast, 100%; in the assay on RXF 393 renal, 109%; in the assay on SF-268 CNS it was 95.7%. The growth in the assay with SF-295 CNS was 95.2%; in the assay with SF-539 CNS, 93.7%; in the assay on UACC-257 melanoma, 102%; with M14 melanoma, 103%; in the assay on HCT-15 colon it was 98%; in the assay on HT29 colon, 105%. The growth was 92.4% in the assay with SNB-75 CNS; 101% in the assay on SNB-19 CNS; 102% with U251 CNS; 97.5% in the assay with SK-MEL-5 melanoma; 92.4% in the assay on UACC-62 melanoma; 99.7% with LOX IMVI melanoma. Further, the growth in the assay with SK-MEL-28 melanoma is 100%.

In the case of `O=c1c2c3c(sc2nc(N/N=C/c2cn(-c4ccccc4)nc2-c2ccc(Cl)cc2)n1Cc1ccccc1)CCCC3`, the growth with DU-145 prostate is 116%; in the assay on K-562 leukemia it was 3.49% (active); in the assay with MALME-3M melanoma, 115%; with MDA-MB-231 breast, 113%; in the assay on RXF 393 renal, 118%; in the assay on SF-268 CNS it was 91.8%. Moreover, the growth in the assay with SF-295 CNS is 62.2%; in the assay on SF-539 CNS, 95.9%; in the assay on UACC-257 melanoma it was 92%; with M14 melanoma, 98.1%; with HCT-15 colon, 114%; in the assay on HT29 colon it was 110%. In addition, the growth with SNB-75 CNS was 102%; in the assay with SNB-19 CNS, 107%; with U251 CNS, 111%; with SK-MEL-5 melanoma, 104%; in the assay on UACC-62 melanoma it was 94.7%; in the assay with LOX IMVI melanoma, 110%. For the same compound, the growth in the assay on SK-MEL-28 melanoma was 112%.

As to `OC(COc1cccc2ccccc12)CN1CCN(c2ccccc2Cl)CC1` (stereo not drawn), the growth in the assay with DU-145 prostate was 109%; with K-562 leukemia it was 99.3%; with MALME-3M melanoma, 108%; in the assay on MDA-MB-231 breast, 83.7%; in the assay with RXF 393 renal, 158%; with SF-268 CNS, 98.6%. Moreover, the growth with SF-295 CNS is 86.4%; in the assay with SF-539 CNS, 93.2%; with UACC-257 melanoma, -1.88% (active); in the assay on M14 melanoma, 84.7%; in the assay with HCT-15 colon, 99%; in the assay with HT29 colon, 85.7%. Moreover, the growth with SNB-75 CNS was 86.7%; in the assay on SNB-19 CNS, 83.4%; with U251 CNS it was 97.8%; in the assay with SK-MEL-5 melanoma, 90.7%; with UACC-62 melanoma it was 93.9%; with LOX IMVI melanoma, 92.6%. Besides, the growth with SK-MEL-28 melanoma is 112%.

With `Cn1ncc2c(=O)nc3c(-c4ccccc4)n[nH]n3c21`, the growth is 101% with DU-145 prostate; 119% with K-562 leukemia; 98.6% in the assay with MALME-3M melanoma; 102% in the assay with MDA-MB-231 breast; 121% in the assay on RXF 393 renal; 101% in the assay with SF-268 CNS. Besides, the growth with SF-295 CNS is 84.5%; in the assay with SF-539 CNS, 96.2%; in the assay on UACC-257 melanoma, 98.7%; with M14 melanoma, 104%; with HCT-15 colon, 104%; in the assay with HT29 colon, 103%. For the same compound, the growth with SNB-75 CNS is 96.3%; in the assay on SNB-19 CNS it was 99.1%; with U251 CNS it was 110%; in the assay on SK-MEL-5 melanoma, 110%; in the assay with UACC-62 melanoma, 96.7%; in the assay on LOX IMVI melanoma it was 115%. In addition, in the assay with SK-MEL-28 melanoma, the growth is 138%.

Take `COc1cc(C2CC(=O)c3ccccc3N2)cc(OC)c1OC` (stereo not drawn): the growth in the assay with DU-145 prostate is 117%; in the assay on K-562 leukemia it was 97.6%; in the assay with MALME-3M melanoma, 93.7%; with MDA-MB-231 breast, 86.9%; in the assay with RXF 393 renal, 102%; with SF-268 CNS, 104%. Besides, the growth in the assay with SF-295 CNS is 91.7%; in the assay with SF-539 CNS it was 102%; with UACC-257 melanoma, 87.1%; in the assay with M14 melanoma, 103%; in the assay on HCT-15 colon, 102%; in the assay with HT29 colon, 77.8%. In addition, the growth is 94.7% in the assay on SNB-75 CNS; 97.1% in the assay with SNB-19 CNS; 88.5% with U251 CNS; 99.5% in the assay on SK-MEL-5 melanoma; 94.1% with UACC-62 melanoma; 104% in the assay on LOX IMVI melanoma. Further, in the assay on SK-MEL-28 melanoma, the growth is 107%.

For `COc1ccc(C2CC(c3ccc(Cl)cc3)=NN2/C=C2\SC(=S)N(NC(=O)Cc3ccccc3Nc3c(Cl)cccc3Cl)C2=O)cc1` (stereo not drawn), the growth is 72.5% with DU-145 prostate; 1.36% (active) with K-562 leukemia; 60.5% in the assay on MALME-3M melanoma; 42.1% with MDA-MB-231 breast; 66.2% in the assay with RXF 393 renal; 62.9% in the assay with SF-268 CNS. In addition, the growth is 88% in the assay on SF-295 CNS; 71.1% in the assay with SF-539 CNS; 88.5% in the assay on UACC-257 melanoma; 65.9% with M14 melanoma; 68.7% in the assay with HCT-15 colon; 57.7% in the assay with HT29 colon. The growth in the assay on SNB-75 CNS was 58.4%; with SNB-19 CNS it was 18.2%; with U251 CNS, 54.1%; in the assay on SK-MEL-5 melanoma, 81.9%; with UACC-62 melanoma, 63.2%; in the assay on LOX IMVI melanoma, 26.9%. For the same compound, the growth in the assay on SK-MEL-28 melanoma is 92.1%.

Take `FC(F)(F)c1nc2c(NCc3ccc(-c4ccccc4)cc3)cccc2[nH]1`: the growth with DU-145 prostate is 81.2%; in the assay with K-562 leukemia, 6.87% (active); with MALME-3M melanoma, 71.4%; with MDA-MB-231 breast, 57.7%; with RXF 393 renal it was 85.7%; in the assay on SF-268 CNS, 76.5%. Further, the growth with SF-295 CNS was 88.9%; in the assay on SF-539 CNS it was 81.3%; in the assay with UACC-257 melanoma it was 87.7%; in the assay with M14 melanoma it was 90.1%; in the assay on HCT-15 colon it was 68.4%; in the assay with HT29 colon, 84.4%. Moreover, the growth was 90.7% in the assay with SNB-75 CNS; 117% with SNB-19 CNS; 66.6% in the assay with U251 CNS; 88.4% with SK-MEL-5 melanoma; 72.1% in the assay on UACC-62 melanoma; 82.4% with LOX IMVI melanoma. Moreover, the growth in the assay with SK-MEL-28 melanoma is 92.1%.
